Among the data in PubChem BioAssay (NCI) are growth values, retold here.

Among the test systems are NCI-H226 lung; NCI-H322M lung; HOP-62 NSCLC; NCI-H460 lung; HOP-92 NSCLC; NCI-H522 lung; A549/ATCC NSCLC; 786-0 renal; COLO 205 colon.
Experiment in all cases: NCI-60 one-dose screen, 48 h (100 = growth as untreated, 0 = no growth, -100 = all killed)
What all share (conditions): 10 µM unless noted

About 83,000 compounds went through this panel and 20% of them were active in at least one assay; those are over-represented in the sample as a whole.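 48-hour exposure, single concentration, 96-well plates; percent growth endpoint where 0 means no net growth. Active: below 10.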 A number with no mark means an inactive call. Activity calls are given as the source filed them.

`O=C(Nc1ncc(Cc2ccccc2)s1)c1ccc2c(c1)OCCCO2`: the growth is 46.2% with NCI-H226 lung; 45.4% in the test with NCI-H322M lung; 31.9% in the test with HOP-62 NSCLC; 15.2% in the test on NCI-H460 lung; 58.7% with HOP-92 NSCLC; -4.73% (active) in the test with NCI-H522 lung. Besides, the growth is 33.5% in the test on A549/ATCC NSCLC, 36.3% in the test on 786-0 renal and 12% in the test with COLO 205 colon.
As for `Fc1ccc2[nH]cc(-c3nc(-c4c[nH]c5ccncc45)cs3)c2c1`, the growth is 68.6% in the test on NCI-H226 lung; -5.67% (active) in the test on NCI-H322M lung; -73.6% (active) with HOP-62 NSCLC; -71.5% (active) with NCI-H460 lung; 28.6% with HOP-92 NSCLC; -61.1% (active) in the test on NCI-H522 lung. Further, the values for the growth in the test on A549/ATCC NSCLC, in the test on 786-0 renal and with COLO 205 colon were -41.7% (active), -92.9% (active) and -72.9% (active), respectively.
In the case of `CCS/C(Nc1ccccc1)=C(\C#N)C(=O)Nc1ccc(OC)cc1`, the growth in the test on NCI-H226 lung was 57.9%; with NCI-H322M lung, 51.6%; in the test with HOP-62 NSCLC it was 34.2%; in the test on NCI-H460 lung, 10.1%; with HOP-92 NSCLC it was 44.5%; with NCI-H522 lung, 0.635% (active). Moreover, the growth is 34.6% in the test with A549/ATCC NSCLC, 39.5% with 786-0 renal and 17.5% with COLO 205 colon.
Take `Oc1c(CN2CCCC2)cc(CSCc2ccccc2)c2cccnc12`: the growth in the test with NCI-H226 lung was -4.43% (active); in the test with NCI-H322M lung, -0.478% (active); with HOP-62 NSCLC it was 4.78% (active); with NCI-H460 lung, 2.01% (active); in the test with HOP-92 NSCLC it was 14.5%; with NCI-H522 lung it was 12.9%. Besides, the growth was 9.29% (active) in the test on A549/ATCC NSCLC, 6.65% (active) in the test with 786-0 renal and 51% in the test with COLO 205 colon.
On to `CN(Cc1cnc2nc(N)nc(N)c2n1)c1ccc(C(=O)NC(CCC(=O)O)C(=O)O)cc1Br` (centres undefined), for which the growth is 48.4% in the test with NCI-H226 lung; 69.6% with NCI-H322M lung; 33.5% in the test with HOP-62 NSCLC; 16.7% with NCI-H460 lung; 59.6% in the test with HOP-92 NSCLC; 43.8% with NCI-H522 lung. The growth in the test with A549/ATCC NSCLC is 26%; with 786-0 renal it was 15.8%; in the test with COLO 205 colon, 36.3%.
As for `Fc1cccc(-c2ccc3c(c2)C2(CCNCC2)CN3)c1`, the growth in the test on NCI-H226 lung was 98%; in the test on NCI-H322M lung it was 101%; in the test on HOP-62 NSCLC it was 105%; in the test on NCI-H460 lung, 106%; with HOP-92 NSCLC it was 91.3%; in the test with NCI-H522 lung, 90.4%. Moreover, the growth with A549/ATCC NSCLC is 99.9%; with 786-0 renal, 98.5%; in the test on COLO 205 colon it was 107%.
On to `C/C(=N\O)c1ccc(NC(=O)CSc2nnc(-c3cc(-c4ccc(S(N)(=O)=O)cc4)nc4ccccc34)n2-c2ccccc2)cc1`, for which the growth in the test on NCI-H226 lung was 80.4%; in the test with NCI-H322M lung it was 86.5%; in the test with HOP-62 NSCLC, 95.5%; in the test with NCI-H460 lung, 67.2%; in the test with HOP-92 NSCLC, 66%; in the test on NCI-H522 lung, 67.4%. Besides, the growth was 79.5% in the test on A549/ATCC NSCLC, 72.6% in the test with 786-0 renal and 78.3% with COLO 205 colon.
On to `COc1cccc(CNc2c3ccccc3nc3ccccc23)c1`, for which the growth with NCI-H226 lung was 48.1%; in the test on NCI-H322M lung it was 44%; in the test on HOP-62 NSCLC it was 46.5%; with NCI-H460 lung, 10%; in the test with HOP-92 NSCLC, 25.5%; with NCI-H522 lung, 61.7%. The growth with A549/ATCC NSCLC was 30.2%; in the test on 786-0 renal, 37.3%; in the test on COLO 205 colon, 9.63% (active).
For the compound `COc1ccc2cc(-c3ccnc4c(N=Nc5ccc(Cl)cc5)c(N)nn34)ccc2c1`, the growth in the test on NCI-H226 lung is 90.2%; with NCI-H322M lung, 102%; in the test with HOP-62 NSCLC, 94.4%; in the test on NCI-H460 lung, 100%; in the test with HOP-92 NSCLC it was 98.7%; in the test on NCI-H522 lung, 95.6%. Besides, the growth in the test on A549/ATCC NSCLC was 81.9%; in the test on 786-0 renal, 106%; with COLO 205 colon it was 110%.
On to `O=C(CCCCCNC(=O)c1cc(=O)c(O)co1)Nc1ccccc1`, for which the growth in the test with NCI-H226 lung is 105%; in the test with NCI-H322M lung it was 97.2%; in the test on HOP-62 NSCLC, 115%; in the test with NCI-H460 lung, 111%; with HOP-92 NSCLC, 99.8%; with NCI-H522 lung it was 90.9%. For the same compound, the growth in the test with A549/ATCC NSCLC is 97.6%; with 786-0 renal, 97.5%; in the test on COLO 205 colon it was 120%.
Regarding `COc1ccc(CCN2C(=O)/C(=C/c3ccc(C4Oc5ccccc5C5CC(c6ccccc6)=NN54)cc3)SC2=S)cc1` (centres undefined), the growth in the test on NCI-H226 lung is 105%; with NCI-H322M lung, 108%; in the test on HOP-62 NSCLC, 98.1%; in the test on NCI-H460 lung it was 110%; with HOP-92 NSCLC, 111%; in the test on NCI-H522 lung, 96%. Moreover, the growth is 108% in the test with A549/ATCC NSCLC, 106% in the test with 786-0 renal and 107% in the test on COLO 205 colon.
For the compound `Oc1c(CN2CCOCC2)cc(COCc2ccccc2)c2cccnc12`, the growth in the test with NCI-H226 lung is 43.4%; with NCI-H322M lung, 14.7%; in the test on HOP-62 NSCLC it was 10.7%; in the test on NCI-H460 lung, 16.1%; in the test with HOP-92 NSCLC, 62.4%; with NCI-H522 lung, 4.41% (active). Moreover, the results for the growth in the test with A549/ATCC NSCLC and in the test on 786-0 renal were 26.5% and 32.6%, respectively.
With `CN(Cc1ccccc1)c1nc(Cl)c(C2CC(c3ccccc3)=NN2c2ccccc2)s1` (centres undefined), the growth is 89% in the test with NCI-H226 lung; 97.6% in the test with NCI-H322M lung; 84.5% with HOP-62 NSCLC; 101% with NCI-H460 lung; 86% with HOP-92 NSCLC; 77.8% in the test with NCI-H522 lung. The values for the growth in the test on A549/ATCC NSCLC, with 786-0 renal and in the test with COLO 205 colon were 85.7%, 93.9% and 105%, respectively.
`CC(C)N1C(=O)/C(=c2\sc3n(c2=O)C2C(NN=3)N(C)C(=O)N2C)c2ccccc21` (centres undefined): the growth was 83% with NCI-H226 lung; 91.6% in the test with NCI-H322M lung; 74.7% in the test on HOP-62 NSCLC; 62.2% with NCI-H460 lung; 42.9% in the test with HOP-92 NSCLC; 33.9% in the test with NCI-H522 lung. For the same compound, the growth was 50.8% with A549/ATCC NSCLC, 62.7% in the test with 786-0 renal and 91.1% in the test with COLO 205 colon.
For `CC1(C)N=C(N)N=C(N)N1c1cccc(CCc2ccccc2)c1`, the growth in the test on NCI-H226 lung is 48.1%; in the test on NCI-H322M lung, 45.8%; in the test on HOP-62 NSCLC it was 45%; in the test with NCI-H460 lung, 16.1%; in the test on HOP-92 NSCLC it was 63.2%; in the test on NCI-H522 lung, 21.4%. Moreover, the growth in the test on A549/ATCC NSCLC is 24.8%; in the test with 786-0 renal, 30.8%; with COLO 205 colon it was 29.5%.
For `COc1ccc(C#Cc2ccc(=O)oc2-c2cc(OC)c(OC)c(OC)c2)cc1O`, the growth with NCI-H226 lung is 71.3%; in the test on NCI-H322M lung, 49.7%; in the test with HOP-62 NSCLC, 28.6%; with NCI-H460 lung, 15.3%; in the test with HOP-92 NSCLC, 48.4%; in the test on NCI-H522 lung it was 20.6%. Further, the values for the growth in the test on A549/ATCC NSCLC, in the test on 786-0 renal and in the test with COLO 205 colon were 42.6%, 54.3% and 69.4%, respectively.
As to `COc1ccc2c(c1)/C(=N/c1n[nH]c(=S)s1)C(=O)N2`, the growth in the test on NCI-H226 lung was 96.8%; in the test with NCI-H322M lung, 91.8%; in the test with HOP-62 NSCLC, 99.9%; in the test on NCI-H460 lung it was 92.9%; with HOP-92 NSCLC, 92.8%; in the test on NCI-H522 lung it was 76.3%. The growth in the test on A549/ATCC NSCLC was 83.7%; in the test with 786-0 renal, 105%; in the test with COLO 205 colon it was 118%.
`COc1cc(Cl)c(C)cc1NC(=O)c1cc2ccccc2cc1O`: the growth with NCI-H226 lung was 13.3%; in the test on NCI-H322M lung, 9.8% (active); in the test on HOP-62 NSCLC, 26.5%; with NCI-H460 lung, 6.83% (active); in the test with HOP-92 NSCLC, -15.4% (active); in the test with NCI-H522 lung, -11.5% (active). In addition, the growth in the test with A549/ATCC NSCLC was 10%; with 786-0 renal, 14.1%; with COLO 205 colon it was 86.9%.
In the case of `Cc1ccc(NC(=O)Cn2c(Br)nc3c2c(=O)n(C)c(=O)n3C)cc1`, the growth in the test on NCI-H226 lung is -13.2% (active); in the test on NCI-H322M lung, 30.6%; in the test with HOP-62 NSCLC, 6.37% (active); with NCI-H460 lung, 14.6%; in the test on HOP-92 NSCLC, -2.3% (active); in the test with NCI-H522 lung, 62.6%. The values for the growth in the test on A549/ATCC NSCLC and in the test on 786-0 renal were 27.1% and -67.1% (active), respectively.
